Our source for the PBM binding z-score values is the supplement of paper PMC6555819.

This experiment concerns VDR homodimer (NR concentration 270 nM). The experiment can be described thus: PBM binding z-score (relative to random genomic background probes); higher = stronger binding; sequences stand for … in GC…GCGATTGACAGCGTAGAATGAAGG
The procedure, abridged:
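Ligand-free nuclear receptor dimers were bound for 1 h to custom Agilent 4×180K protein-binding microarrays. Detection used antibodies against each partner (one per run). Binding z-scores rest on regression-normalized fluorescence, with random background probes as the reference.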
Sequence TATGCTAGGTCAACGATGGTCAGCTAATCTGCTA showed a PBM binding z-score of -0.267. AGATGTAGGTTACATCCGGGTCATTCAGGCTATG returned a PBM binding z-score of 2.53. The value for TCTATTAGTTGATTAGGACAACCGAAACAGCGGA was 1.03; that for CTCTAAAGGTCGGTTGAGGTGAGTATACGGATAA was 0.546; that for CTGACTGGGGCAAAGGTTACCATACTCAGTACGA was 0.376.

As for CCTAGCAGGCCAGAGTCACTCAAGCATTTCGCTT, the PBM binding z-score is -0.726. As for GATACAGGGTCAGCTAGCGGCCAGAGTATGGAAA, the figure is 0.352; as for CCTTACGGGTCACGAGGTTATTGCACGACGAGCG, 2.55. TCGAGTAGGTTAGTCGGGGCATTGAGCCAACATA: the PBM binding z-score is -0.0737.

Sequence CCGACTGGGGCAAAGGTTCCCATACTCAGTACGA came in with a PBM binding z-score of -0.00727. The sequence TGTCTAAGTTCAAAGGTAACGTAAGTATCCACAC returned a PBM binding z-score of 3.83. On to GCATATCGGTAATACAAGGTGAAAGTCCGATTGT, for which the PBM binding z-score is -0.28. As for TCTATTAGTTGAAGGGCAACCGTCGAGTCCGTTT, the PBM binding z-score came out at 1.61. As for CCGACTGGGGCAAAGGTTACCGTACTCAGTACGA, the PBM binding z-score was -0.111. The sequence CCGACTGGAGCAAAGGTTACCATACTCAGTACGA gave a PBM binding z-score of 0.17.

Sequence ATCTCTAGGTAAGCCTCAGTTCAGTGAAGAACGC returned a PBM binding z-score of 1.21. As to GCCTACGGGTCAAAGGTTATAGCATGAATAGAAT, the PBM binding z-score stood at 1.08. AGAATGAGGTTATACGTAGATCAGGGAAGAAAGT returned a PBM binding z-score of 0.864. Take ACTCGGAGGACAAAAGTCAGAGCTACGCCAGTGA: the PBM binding z-score is -0.631.

AGTCAAAGTTCGGGACGAGGTAACGTAAAGCACG showed a PBM binding z-score of 0.532.

On to CGAACTAGGTCATCCAGGACAGTGCATACATTGA, for which the PBM binding z-score came out at 2.29. The value for AGATCGAGGGCAATGAGTTGATAGCACGGGTGGC was 2.44; that for GCTCGCAGGACAAGGTCAGAGCTTTGTCCGTAGA was -0.354. ATCGAAAGGTAGAAGGTGAGTATACCCACCCGAA registered a PBM binding z-score of -0.279. In turn, AGAACGAGGGCAATGAGTTGAAAGCACGGGTGGC gave a PBM binding z-score of 3.

The sequence TTTCAAAGTTCAAAGGTAACGTAAGTATCCACAC registered a PBM binding z-score of 4.68. Consider TAGCGTAGGTCATTGGGCCAGTATAGTACGCATC, for which the PBM binding z-score is 0.725. In turn, ATCTCTAGGTAACCAAGTTCAGTGGATGCCGAAC showed a PBM binding z-score of 2.45. CCGAGTAGGTTCTGGGGCATTCAGGCAACGGTGA showed a PBM binding z-score of 0.0206. The value for ATATGTAGGTTAAGGGTCAGTCAGGTTGGTTCGC was 2.75. The value for CTTCCAAGGTCAGAGAGGTCAGTGAATGCCGAGT was 5.58; that for GCGACTGGGGCTAAGCAGGTTACCATAAGGTTGG was -0.2; that for TCTAACAGGCCAGAGGGTCACTCAAGAGGTACGG was 0.997. Take GCTAGCAGGCCAATTGGGTCACTCAATGACGGGC: the PBM binding z-score was -0.328. As for ATCGAAAGGTCGTGATGTGAGTATACAGAAAGGC, the figure is 0.997.

As to AGTCAAAGTTCAGGAGGAGGTAACGTAAAGCACG, the PBM binding z-score stood at 2.16. The value for CAGCCTAGGTCAGGGCCACTATAGGAGGAACGTT was -0.129; that for ACTAGCAGGCTAAGTTTGGGTCACTCAAACAAAG was -0.0144.

For the sequence ACAGTCAGGTGAGTGAAGGTAACTCAGCTGGACG, the PBM binding z-score is -0.58.
